Inconclusive results are not listed. The source made the active and inactive calls. Rule for the calls, unless noted: active = hit-call score of the fitted dose curve at least 0.9, where 1 is the maximum; inconclusive = response in the unintended direction; inactive = score below 0.9.
Assays:
[1] = ATG_TCF_b_cat_CIS: Attagene CIS-FACTORIAL HepG2 Assay for human T-Cell-Factor with beta-catenin (TCF/b-cat) (AID 2282965; active = hit-call score of the fitted dose curve at least 0.9, where 1 is the maximum; inactive = score below 0.9); settings: HepG2 TCF/beta-catenin cis-reporter transcription, actives raise or lower the signal
Method in brief: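 HepG2, transient MRTU transfection, cis-element-driven reporters (endogenous TFs). 24 h compound exposure. Readout: reporter mRNA by RT-PCR + 6-FAM primer extension, HpaI digest, capillary electrophoresis. Gain/loss fit vs DMSO baseline.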

[2] = ATG_TGFb_CIS: Attagene CIS-FACTORIAL HepG2 Assay for human Transforming Growth Factor (TGF) (AID 2282967; active = hit-call score of the fitted dose curve at least 0.9, where 1 is the maximum; inactive = score below 0.9); settings: HepG2 Attagene CIS TGFb reporter, mRNA transcription; actives raise or lower the signal
Method in brief: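 Bidirectional fitting relative to DMSO gave the endpoint. Underlying data: reporter mRNA from HepG2 cells carrying transiently transfected cis-regulated reporter constructs, harvested 24 h after dosing and analyzed by RT-PCR and capillary electrophoresis.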

[3] = ATG_VDRE_CIS: Attagene CIS-FACTORIAL HepG2 Assay for human Vitamin D Receptor Element (VDRE) (AID 2282968; active = hit-call score of the fitted dose curve at least 0.9, where 1 is the maximum; inactive = score below 0.9); settings: HepG2 VDRE cis-reporter transcription, actives raise or lower the signal
Method in brief: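 Transiently transfected HepG2 cells carrying cis-regulated reporter transcription units were exposed for 24 h. Reporter mRNA was measured by RT-PCR with fluorescent labelling and capillary electrophoresis, and fitted in both directions against DMSO.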

[4] = target: Nuclear receptor subfamily 1 group I member 3 (Homo sapiens) (UniProt Q14994); assay: ATG_CAR_TRANS: Attagene TRANS-FACTORIAL HepG2 Assay for human Constitutive Androstane Receptor (CAR) (AID 2282969); settings: HepG2 Attagene TRANS-FACTORIAL CAR reporter;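 note: activators raise reporter mRNA above DMSO so AC50 marks induction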
Method in brief: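 HepG2 cells transiently transfected with GAL4-UAS reporter units; TRANS format reads activity of exogenous chimeric NR-Gal4 protein. After 24 h dosing, reporter mRNA quantified by RT-PCR, 6-FAM labelling and capillary electrophoresis; gain of signal fitted against DMSO.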

[5] = target: Estrogen receptor (Homo sapiens) (UniProt P03372); assay: ATG_ERa_TRANS: Attagene TRANS-FACTORIAL HepG2 Assay for human Estrogen Receptor alpha (ERa) (AID 2282970); settings: HepG2 Attagene TRANS ERa GAL4 reporter, mRNA
Method in brief: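 HepG2 cells transiently transfected with multiplexed GAL4-UAS reporter units; ERa activity read via exogenous chimeric NR-Gal4 protein. After 24 hour compound exposure, reporter mRNA measured by RT-PCR with 6-FAM labelling and capillary electrophoresis; gain-of-signal fitted relative to DMSO.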

[6] = target: X-box-binding protein 1 (Homo sapiens) (UniProt P17861); assay: ATG_Xbp1_CIS: Attagene CIS-FACTORIAL HepG2 Assay for human X-box Binding Protein 1 (XBP1) (AID 2282972; active = hit-call score of the fitted dose curve at least 0.9, where 1 is the maximum; inactive = score below 0.9); settings: HepG2 XBP1 cis-element reporter, Attagene multiplex; actives raise or lower the signal
Method in brief: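 HepG2 cells transiently transfected with cis-regulated multiple reporter transcription units; endogenous transcription factor activity measured 24 hours after chemical dosing. Reporter mRNA quantified by RT-PCR, 6-FAM primer extension, HpaI digestion and capillary electrophoresis; bidirectional fitting versus DMSO.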

[7] = ATG_M_19_TRANS: Attagene TRANS-FACTORIAL HepG2 Assay for M19 Transcription Factor (Internal Marker) (AID 2282974); settings: HepG2 Attagene TRANS-FACTORIAL M19 internal marker reporter
Method in brief: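 HepG2 transiently transfected with GAL4-UAS multiplex reporter constructs, exposed 24 h; reporter RNA quantified by RT-PCR, 6-FAM labeling, HpaI digestion and capillary electrophoresis; internal background marker fitted upward versus DMSO.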

[8] = target: Glucocorticoid receptor (Homo sapiens) (UniProt P04150); assay: ATG_GR_TRANS: Attagene TRANS-FACTORIAL HepG2 Assay for human Glucocorticoid Receptor (GR) (AID 2282978); settings: HepG2 Attagene TRANS GR reporter, mRNA transcription;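 note: activators score as hits since higher reporter transcript over DMSO is fitted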
Method in brief: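 HepG2 cells transiently transfected with GAL4-UAS reporter units and exogenous GR-Gal4 chimera, dosed 24 h. Reporter mRNA by RT-PCR, FAM labeling, HpaI digest and capillary electrophoresis; gain-of-signal fit versus DMSO.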

[9] = target: Oxysterols receptor LXR-alpha (Homo sapiens) (UniProt Q13133); assay: ATG_LXRa_TRANS: Attagene TRANS-FACTORIAL HepG2 Assay for human Liver X Receptor alpha (LXRa) (AID 2282980); settings: HepG2 Attagene TRANS reporter, LXRa transactivation
Method in brief: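 HepG2 cells were transiently transfected with multiplexed reporter units driven by chimeric LXRa–GAL4 fusion proteins, then dosed for 24 h. Reporter mRNA was quantified by RT-PCR, fluorescent labelling and capillary electrophoresis; gain of signal fitted against DMSO baseline.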

[10] = ATG_M_06_TRANS: Attagene TRANS-FACTORIAL HepG2 Assay for M06 Transcription Factor (Internal Marker) (AID 2282983); settings: HepG2 Attagene TRANS M06 internal marker reporter;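 note: reporter transcript level by RT-PCR then capillary electrophoresis fluorescence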
Method in brief: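 HepG2 cells transiently transfected with multiplexed GAL4-UAS reporter transcription units; after 24 h compound exposure, reporter mRNA measured by RT-PCR, FAM-labelled primer extension, HpaI digestion and capillary electrophoresis. Gain-of-signal fitted versus DMSO baseline; background control readout.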

[11] = target: Nuclear receptor subfamily 4 group A member 2 (Homo sapiens) (UniProt P43354); assay: ATG_NURR1_TRANS: Attagene TRANS-FACTORIAL HepG2 Assay for human Nuclear Receptor Related Protein 1 (NURR1) (AID 2282985); settings: HepG2 Attagene TRANS reporter, mRNA readout
Method in brief: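 HepG2 cells transiently transfected with NURR1-Gal4 chimera and GAL4-UAS reporter units; after 24 hr compound exposure, reporter mRNA quantified by RT-PCR and capillary electrophoresis; gain of signal fitted against DMSO.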

[12] = target: Transcriptional activator Myb (Homo sapiens) (UniProt P10242); assay: ATG_Myb_CIS: Attagene CIS-FACTORIAL HepG2 Assay for human Myeloblastosis (Myb) Proto-Oncogene Transcription Factor (AID 2282986; active = hit-call score of the fitted dose curve at least 0.9, where 1 is the maximum; inactive = score below 0.9); settings: HepG2 Attagene CIS-FACTORIAL Myb reporter transcription; actives raise or lower the signal
Method in brief: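 Transiently transfected HepG2 cells carrying a multiplexed cis-promoter reporter set report endogenous Myb activity after 24 h compound exposure. Reporter mRNA is read by RT-PCR with capillary electrophoresis of fluorescent products, fitted bidirectionally against DMSO.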

[13] = ATG_M_32_TRANS: Attagene TRANS-FACTORIAL HepG2 Assay for M32 Transcription Factor (Internal Marker) (AID 2282984); settings: HepG2 Attagene TRANS M32 internal marker reporter
Method in brief: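 HepG2 cells transiently transfected with GAL4-UAS reporter units, dosed for 24 hours. Reporter mRNA quantified by RT-PCR, 6-FAM labelling, HpaI digestion and capillary electrophoresis; internal-marker signal fitted upward relative to DMSO.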

[14] = ATG_GAL4_TRANS: Attagene TRANS-FACTORIAL HepG2 Assay for GAL4 (Internal Marker) (AID 2282976); settings: HepG2 Attagene TRANS GAL4 internal marker reporter
Method in brief: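 HepG2 cells transiently transfected with multiplexed GAL4-UAS reporter constructs were dosed for 24 h. Reporter mRNA was measured by RT-PCR, 6-FAM primer extension, HpaI digestion and capillary electrophoresis, and gain of signal was fitted relative to DMSO.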

[15] = target: Bile acid receptor (Homo sapiens) (UniProt Q96RI1); assay: ATG_FXR_TRANS: Attagene TRANS-FACTORIAL HepG2 Assay for Farnesoid X Receptor (FXR) (AID 2282979); settings: HepG2 Attagene TRANS FXR-GAL4 reporter transcription;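 note: hits raise reporter mRNA above DMSO so AC50 marks FXR activation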
Method in brief: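 HepG2 cells transiently transfected with reporter constructs in which a chimeric FXR-GAL4 protein drives a GAL4-UAS reporter; 24 h compound exposure. Reporter mRNA measured by RT-PCR, FAM labelling, HpaI digestion and capillary electrophoresis; gain-of-signal versus DMSO.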

[16] = target: Oxysterols receptor LXR-beta (Homo sapiens) (UniProt P55055); assay: ATG_LXRb_TRANS: Attagene TRANS-FACTORIAL HepG2 Assay for human Liver X Receptor beta (LXRb) (AID 2282981); settings: HepG2 Attagene TRANS GAL4-LXRb reporter, mRNA
Method in brief: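 HepG2 cells transiently transfected with GAL4-UAS reporter units for chimeric NR-Gal4 proteins, dosed for 24 h. Reporter transcripts measured by RT-PCR and capillary electrophoresis; gain-of-signal fitting relative to DMSO.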

[17] = target: Hepatocyte nuclear factor 4-alpha (Homo sapiens) (UniProt P41235); assay: ATG_HNF4a_TRANS: Attagene TRANS-FACTORIAL HepG2 Assay for human Hepatocyte Nuclear Factor 4 alpha (HNF4a) (AID 2282982); settings: HepG2 HNF4a transactivation reporter, mRNA readout
Method in brief: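 HepG2 cells transiently transfected with HNF4a-Gal4 chimera and GAL4-UAS reporter units, dosed for 24 h. Reporter mRNA measured by RT-PCR, fluorescent primer extension and capillary electrophoresis; gain-of-signal fitted relative to DMSO.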

[18] = target: Estrogen-related receptor gamma (Homo sapiens) (UniProt P62508); assay: ATG_ERRg_TRANS: Attagene TRANS-FACTORIAL HepG2 Assay for human Estrogen-Related Receptor gamma (ERRg) (AID 2282977); settings: HepG2 Attagene TRANS reporter, ERRg transactivation;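 note: hits increase reporter signal over DMSO so potencies reflect activators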
Method in brief: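 HepG2 cells transiently transfected with multiplexed GAL4-UAS reporter units driven by chimeric NR-Gal4 proteins; 24 h exposure. Reporter mRNA quantified by RT-PCR, fluorescent labelling, HpaI digestion and capillary electrophoresis; gain of signal vs DMSO.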

[19] = target: Steroid hormone receptor ERR1 (Homo sapiens) (UniProt P11474); assay: ATG_ERRa_TRANS: Attagene TRANS-FACTORIAL HepG2 Assay for human Estrogen-Related Receptor alpha (ERRa) (AID 2282971); settings: HepG2 Attagene TRANS reporter, ERRa transactivation
Method in brief: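 HepG2 cells transiently transfected with multiplexed GAL4-UAS reporter units reading chimeric ERRa-Gal4 activity; 24 h compound exposure. Reporter mRNA measured by RT-PCR, 6-FAM labelling, HpaI digest and capillary electrophoresis; gain of signal fitted versus DMSO baseline.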

Measured: AC50

Glucocorticoid receptor (Homo sapiens), sequence (P04150 whole entry, looked up, the tested form may be a part): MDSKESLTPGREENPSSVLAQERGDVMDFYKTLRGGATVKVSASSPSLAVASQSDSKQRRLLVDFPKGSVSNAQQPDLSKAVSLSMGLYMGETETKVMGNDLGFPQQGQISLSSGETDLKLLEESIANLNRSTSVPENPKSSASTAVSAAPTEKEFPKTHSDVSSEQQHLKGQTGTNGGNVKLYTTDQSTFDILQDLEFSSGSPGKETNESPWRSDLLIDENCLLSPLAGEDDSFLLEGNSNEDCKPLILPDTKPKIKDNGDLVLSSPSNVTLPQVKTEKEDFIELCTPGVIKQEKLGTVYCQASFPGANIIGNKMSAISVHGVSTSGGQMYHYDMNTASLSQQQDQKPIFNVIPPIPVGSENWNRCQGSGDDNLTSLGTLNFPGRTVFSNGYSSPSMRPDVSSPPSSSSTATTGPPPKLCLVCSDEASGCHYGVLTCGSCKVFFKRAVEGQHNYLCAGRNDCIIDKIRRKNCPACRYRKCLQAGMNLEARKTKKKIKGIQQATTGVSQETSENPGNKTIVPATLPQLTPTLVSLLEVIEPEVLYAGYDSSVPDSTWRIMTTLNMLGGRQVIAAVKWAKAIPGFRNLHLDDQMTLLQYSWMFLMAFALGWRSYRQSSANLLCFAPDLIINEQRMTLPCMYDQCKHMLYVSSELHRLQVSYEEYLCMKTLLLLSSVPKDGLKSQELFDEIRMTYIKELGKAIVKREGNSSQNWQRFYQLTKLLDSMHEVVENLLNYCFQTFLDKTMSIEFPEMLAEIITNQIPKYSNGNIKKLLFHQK
Transcriptional activator Myb (Homo sapiens), sequence (P10242 whole entry, looked up): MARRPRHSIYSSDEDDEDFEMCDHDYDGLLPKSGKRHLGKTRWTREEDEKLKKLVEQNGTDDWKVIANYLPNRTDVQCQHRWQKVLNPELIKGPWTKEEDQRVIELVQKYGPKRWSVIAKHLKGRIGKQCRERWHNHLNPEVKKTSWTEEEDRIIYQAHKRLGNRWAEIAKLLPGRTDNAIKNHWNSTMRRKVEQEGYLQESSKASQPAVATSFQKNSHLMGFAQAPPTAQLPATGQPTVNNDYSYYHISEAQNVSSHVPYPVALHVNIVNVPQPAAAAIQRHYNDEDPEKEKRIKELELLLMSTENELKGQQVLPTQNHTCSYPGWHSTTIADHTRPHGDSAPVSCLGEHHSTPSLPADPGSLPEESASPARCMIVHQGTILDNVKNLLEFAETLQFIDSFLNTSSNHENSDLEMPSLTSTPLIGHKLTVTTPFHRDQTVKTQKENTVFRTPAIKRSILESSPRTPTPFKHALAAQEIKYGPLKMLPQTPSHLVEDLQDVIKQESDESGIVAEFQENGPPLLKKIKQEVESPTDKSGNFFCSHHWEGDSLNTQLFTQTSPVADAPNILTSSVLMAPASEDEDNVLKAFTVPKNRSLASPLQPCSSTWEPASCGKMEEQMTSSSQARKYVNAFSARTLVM
Hepatocyte nuclear factor 4-alpha (Homo sapiens), sequence (P41235 whole entry, looked up, the tested form may be a part): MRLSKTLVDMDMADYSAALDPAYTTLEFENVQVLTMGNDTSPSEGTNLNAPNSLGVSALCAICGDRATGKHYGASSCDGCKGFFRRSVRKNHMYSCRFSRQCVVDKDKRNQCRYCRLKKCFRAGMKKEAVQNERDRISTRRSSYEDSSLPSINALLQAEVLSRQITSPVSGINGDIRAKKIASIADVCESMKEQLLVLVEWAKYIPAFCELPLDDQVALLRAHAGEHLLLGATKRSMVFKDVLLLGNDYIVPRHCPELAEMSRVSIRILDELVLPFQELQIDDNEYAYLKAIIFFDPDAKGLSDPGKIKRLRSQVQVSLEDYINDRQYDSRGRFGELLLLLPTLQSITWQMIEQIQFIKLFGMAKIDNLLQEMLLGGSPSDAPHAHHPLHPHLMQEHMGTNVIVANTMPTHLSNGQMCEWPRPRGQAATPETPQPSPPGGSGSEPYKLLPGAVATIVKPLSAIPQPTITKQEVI
Bile acid receptor (Homo sapiens), sequence (Q96RI1 whole entry, looked up, the tested form may be a part): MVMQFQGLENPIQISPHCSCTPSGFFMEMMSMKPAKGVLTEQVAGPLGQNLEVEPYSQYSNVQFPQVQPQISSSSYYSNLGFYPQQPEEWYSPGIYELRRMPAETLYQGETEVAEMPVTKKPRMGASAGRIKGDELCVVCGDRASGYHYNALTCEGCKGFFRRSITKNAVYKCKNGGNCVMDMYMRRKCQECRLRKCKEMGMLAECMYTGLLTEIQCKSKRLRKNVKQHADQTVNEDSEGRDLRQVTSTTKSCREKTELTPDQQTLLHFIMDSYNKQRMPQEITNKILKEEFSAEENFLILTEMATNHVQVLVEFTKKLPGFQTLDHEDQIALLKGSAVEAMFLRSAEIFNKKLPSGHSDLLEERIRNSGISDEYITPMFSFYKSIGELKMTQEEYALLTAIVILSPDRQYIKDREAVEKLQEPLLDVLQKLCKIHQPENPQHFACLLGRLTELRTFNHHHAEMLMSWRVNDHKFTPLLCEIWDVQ
Oxysterols receptor LXR-beta (Homo sapiens), sequence (P55055 whole entry, looked up, the tested form may be a part): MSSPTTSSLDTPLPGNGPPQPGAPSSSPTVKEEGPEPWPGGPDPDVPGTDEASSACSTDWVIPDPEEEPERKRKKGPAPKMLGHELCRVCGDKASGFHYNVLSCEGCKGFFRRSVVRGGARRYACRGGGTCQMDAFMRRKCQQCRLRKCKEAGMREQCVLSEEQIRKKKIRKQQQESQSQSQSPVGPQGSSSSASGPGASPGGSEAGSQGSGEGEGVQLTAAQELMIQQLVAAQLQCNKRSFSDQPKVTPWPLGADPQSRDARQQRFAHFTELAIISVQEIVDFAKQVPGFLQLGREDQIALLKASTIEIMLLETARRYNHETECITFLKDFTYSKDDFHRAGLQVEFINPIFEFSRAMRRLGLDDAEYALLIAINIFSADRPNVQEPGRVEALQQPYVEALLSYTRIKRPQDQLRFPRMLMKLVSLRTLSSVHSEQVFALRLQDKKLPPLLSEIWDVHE
Estrogen receptor (Homo sapiens), sequence (P03372 whole entry, looked up, the tested form may be a part): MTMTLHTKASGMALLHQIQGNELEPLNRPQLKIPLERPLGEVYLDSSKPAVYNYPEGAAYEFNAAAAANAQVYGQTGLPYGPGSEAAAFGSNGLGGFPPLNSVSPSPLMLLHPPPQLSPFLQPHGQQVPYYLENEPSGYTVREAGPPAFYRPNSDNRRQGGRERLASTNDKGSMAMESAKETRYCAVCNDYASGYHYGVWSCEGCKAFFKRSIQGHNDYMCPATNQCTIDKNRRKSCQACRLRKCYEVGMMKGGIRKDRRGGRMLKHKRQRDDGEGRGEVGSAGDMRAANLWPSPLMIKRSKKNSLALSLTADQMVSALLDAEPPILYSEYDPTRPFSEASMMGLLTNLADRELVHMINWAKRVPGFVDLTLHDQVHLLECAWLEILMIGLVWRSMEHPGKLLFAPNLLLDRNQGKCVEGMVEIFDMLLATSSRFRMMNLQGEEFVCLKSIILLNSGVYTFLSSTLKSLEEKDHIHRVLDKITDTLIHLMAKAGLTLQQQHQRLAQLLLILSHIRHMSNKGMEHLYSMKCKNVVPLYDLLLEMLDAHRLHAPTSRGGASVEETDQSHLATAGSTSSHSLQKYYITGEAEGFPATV
X-box-binding protein 1 (Homo sapiens), sequence (P17861 whole entry, looked up): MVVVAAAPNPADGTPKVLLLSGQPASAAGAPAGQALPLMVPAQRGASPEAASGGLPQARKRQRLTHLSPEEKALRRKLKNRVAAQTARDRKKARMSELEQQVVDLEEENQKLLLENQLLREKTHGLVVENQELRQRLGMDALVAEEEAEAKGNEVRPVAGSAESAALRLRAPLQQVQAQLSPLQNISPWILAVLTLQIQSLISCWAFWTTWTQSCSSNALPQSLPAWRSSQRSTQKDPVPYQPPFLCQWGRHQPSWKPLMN
Oxysterols receptor LXR-alpha (Homo sapiens), sequence (Q13133 whole entry, looked up, the tested form may be a part): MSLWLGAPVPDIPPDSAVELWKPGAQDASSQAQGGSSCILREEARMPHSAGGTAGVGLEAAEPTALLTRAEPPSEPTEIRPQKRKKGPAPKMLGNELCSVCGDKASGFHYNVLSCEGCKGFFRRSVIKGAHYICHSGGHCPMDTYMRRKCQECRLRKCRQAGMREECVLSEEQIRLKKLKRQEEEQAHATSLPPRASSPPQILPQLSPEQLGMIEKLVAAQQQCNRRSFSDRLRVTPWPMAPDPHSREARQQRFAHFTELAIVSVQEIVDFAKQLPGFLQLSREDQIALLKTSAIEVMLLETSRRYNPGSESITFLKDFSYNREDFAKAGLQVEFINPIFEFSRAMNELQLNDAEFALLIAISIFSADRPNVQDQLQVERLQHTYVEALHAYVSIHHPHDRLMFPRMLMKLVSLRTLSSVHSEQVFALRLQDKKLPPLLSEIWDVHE
Nuclear receptor subfamily 4 group A member 2 (Homo sapiens), sequence (P43354 whole entry, looked up, the tested form may be a part): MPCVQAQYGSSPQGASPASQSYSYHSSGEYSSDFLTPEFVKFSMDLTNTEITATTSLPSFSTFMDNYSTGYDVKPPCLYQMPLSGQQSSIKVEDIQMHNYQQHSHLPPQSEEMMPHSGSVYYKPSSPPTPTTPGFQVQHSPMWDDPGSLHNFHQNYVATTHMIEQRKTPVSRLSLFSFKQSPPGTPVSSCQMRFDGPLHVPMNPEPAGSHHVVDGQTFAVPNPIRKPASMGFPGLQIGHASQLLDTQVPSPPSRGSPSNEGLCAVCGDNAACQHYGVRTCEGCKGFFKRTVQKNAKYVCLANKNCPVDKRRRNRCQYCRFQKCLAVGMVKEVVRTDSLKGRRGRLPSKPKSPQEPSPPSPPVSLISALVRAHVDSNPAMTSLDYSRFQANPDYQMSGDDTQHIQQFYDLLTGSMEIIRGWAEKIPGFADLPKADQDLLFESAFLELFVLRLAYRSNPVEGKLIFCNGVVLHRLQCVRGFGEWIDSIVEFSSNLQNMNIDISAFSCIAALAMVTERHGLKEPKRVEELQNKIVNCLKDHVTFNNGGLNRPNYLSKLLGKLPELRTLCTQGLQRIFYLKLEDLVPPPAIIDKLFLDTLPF

O=C(OCCc1ccccc1)c1ccccc1
not listed: [13] | [14] | [15] | [16] | [17] | [18] | [19]
inactive: all other assays above

Oc1ccccc1Cc1ccccc1O
inactive: [7] | [8] | [9] | [10] | [13] | [12]
active: [1] 37.9 µM | [3] 133 µM | [5] 18.1 µM | [6] 144 µM

CCC(C)c1ccccc1 (stereo unspecified)
not listed: [4] | [5] | [6] | [11] | [13] | [18] | [19]
inactive: all other assays above

O=C1CCCN1C1CCCCC1
inactive: [1] | [2] | [3] | [5] | [6] | [7] | [18] | [15] | [12]

O=C(O)CCCC(=O)O
not listed: [3] | [4] | [7] | [9] | [14] | [15] | [18] | [19]
inactive: all other assays above

CC(C)c1cccc(C(C)C)c1N
not listed: [4] | [15] | [16] | [19]
inactive: all other assays above

CC(C)(O)Cc1ccccc1
not listed: [4] | [9] | [10] | [14] | [15] | [16] | [17] | [18]
inactive: all other assays above

C[N+](C)(C)CCCNS(=O)(=O)C(F)(F)C(F)(F)C(F)(F)C(F)(F)C(F)(F)C(F)(F)C(F)(F)C(F)(F)F
active: [2] 60.6 µM
not listed: [4] | [9] | [13] | [16] | [18] | [19]
inactive: all other assays above

CCC(C)(O)CCCC(C)C (stereo unspecified)
not listed: [3] | [8] | [9] | [10] | [13] | [17] | [18] | [19]
inactive: all other assays above

CC(C)=NNC(N)=S
inactive: [1] | [2] | [3] | [14] | [15] | [10] | [11] | [12]

Cc1cc(C)c(C=O)c(C)c1
inactive: [1] | [2] | [6] | [7] | [14] | [16] | [12]
active: [3] 3.24 µM

Oc1c(Cl)cc(Cl)c(Cl)c1Cl
inactive: [1] | [2] | [5] | [6] | [9] | [16] | [17] | [10] | [12]
active: [3] 59.8 µM

C=C1C[C@H]2[C@@H]3C=C(C)C4=CC(=O)CC[C@]4(C)[C@H]3CC[C@]2(C)[C@@]1(OC(C)=O)C(C)=O
inactive: [2] | [7] | [14] | [16] | [10] | [13] | [11]
active: [1] 18.9 µM | [6] 88 µM | [8] 0.0106 µM | [9] 16.6 µM

Source: PubChem BioAssay (EPA / NIEHS)
